Reference: PubChem BioAssay (NCI)
Compounds without any hit were thinned out: in the full panel of roughly 83,000, 20% have a hit.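 Assay: single dose, 48 h. Readout: percent growth (0 = no net growth; negative = cell death). Active: <10.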

Columns and labels:
Assay in all cases: NCI-60 one-dose screen, 48 h (100 = growth as untreated, 0 = no growth, -100 = all killed)
Settings in all cases: 10 µM unless noted
SK-MEL-2 melanoma = system: SK-MEL-2 melanoma
EKVX NSCLC = system: EKVX NSCLC
SN12C renal = system: SN12C renal
UO-31 renal = system: UO-31 renal
TK-10 renal = system: TK-10 renal
ACHN renal = system: ACHN renal
CAKI-1 renal = system: CAKI-1 renal
A498 renal = system: A498 renal
CCRF-CEM leukemia = system: CCRF-CEM leukemia
MOLT-4 leukemia = system: MOLT-4 leukemia
SR leukemia = system: SR leukemia
RPMI-8226 leukemia = system: RPMI-8226 leukemia
OVCAR-8 ovarian = system: OVCAR-8 ovarian
OVCAR-5 ovarian = system: OVCAR-5 ovarian
OVCAR-4 ovarian = system: OVCAR-4 ovarian
SK-OV-3 ovarian = system: SK-OV-3 ovarian
IGROV1 ovarian = system: IGROV1 ovarian
OVCAR-3 ovarian = system: OVCAR-3 ovarian
HS 578T breast = system: HS 578T breast
NCI/ADR-RES ovarian = system: NCI/ADR-RES ovarian

Measured: growth

C=C(C)[C@@H]1CC[C@]2(C(=O)N3CCN(C)CC3)CC[C@]3(C)[C@H](CC[C@@H]4[C@@]5(C)CC(CCCNC(C)=O)(CCCNC(C)=O)[C@H](OC(C)=O)C(C)(C)[C@@H]5CC[C@]43C)[C@@H]12
inactive: SK-MEL-2 melanoma 112% | EKVX NSCLC 96.4% | SN12C renal 96.5% | UO-31 renal 80.5% | TK-10 renal 109% | ACHN renal 101% | CAKI-1 renal 79.3% | A498 renal 109% | CCRF-CEM leukemia 91.8% | MOLT-4 leukemia 85.7% | SR leukemia 76.2% | RPMI-8226 leukemia 75.5% | OVCAR-8 ovarian 106% | OVCAR-5 ovarian 102% | OVCAR-4 ovarian 111% | SK-OV-3 ovarian 102% | IGROV1 ovarian 102% | OVCAR-3 ovarian 104% | HS 578T breast 96.6% | NCI/ADR-RES ovarian 98.7%

Cc1c(C(=O)OCCCCOC(=O)c2c(C)n(C)c3scc[n+]23)[n+]2ccsc2n1C
inactive: SK-MEL-2 melanoma 106% | EKVX NSCLC 95.6% | SN12C renal 90.8% | UO-31 renal 78.9% | TK-10 renal 114% | ACHN renal 97.2% | CAKI-1 renal 101% | A498 renal 156% | CCRF-CEM leukemia 96.4% | MOLT-4 leukemia 94.9% | SR leukemia 117% | RPMI-8226 leukemia 96.1% | OVCAR-8 ovarian 96.2% | OVCAR-5 ovarian 83.5% | OVCAR-4 ovarian 103% | SK-OV-3 ovarian 103% | IGROV1 ovarian 110% | OVCAR-3 ovarian 95.3% | HS 578T breast 179% | NCI/ADR-RES ovarian 110%

C=C1C(=O)O[C@@H]2[C@H]3[C@H](COC(C)=O)[C@@H](OC(C)=O)C[C@H]3C(=C)[C@@H](O)C[C@@H]12
inactive: SK-MEL-2 melanoma 88% | EKVX NSCLC 110% | SN12C renal 92.9% | UO-31 renal 87.9% | TK-10 renal 82.4% | ACHN renal 85.9% | CAKI-1 renal 87.8% | A498 renal 121% | CCRF-CEM leukemia 61.8% | MOLT-4 leukemia 89.8% | SR leukemia 72.6% | RPMI-8226 leukemia 76% | OVCAR-8 ovarian 92.1% | OVCAR-5 ovarian 97.2% | OVCAR-4 ovarian 110% | SK-OV-3 ovarian 108% | IGROV1 ovarian 101% | OVCAR-3 ovarian 80.9% | HS 578T breast 92.4% | NCI/ADR-RES ovarian 98.6%
